# Records with an inconclusive call do not appear. A call without a number means that no potency is given here. Calls of active or inactive are those of the source. Calls follow the shape of the dose curve; as a rule, active = well fitted curve in the direction sought with a large enough effect; inconclusive = small, poorly fitted or top-dose-only effect, or another doubt; inactive = no such curve, though single readings can be large; an effect the other way counts as inactive or inconclusive.
# Assays:
# [1] = qHTS of pediatric cancer cell lines to identify multiple opportunities for drug repurposing: Confirmatory screen for Rh41 cells (AID 1347123);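 also: 48 h compound exposure; nearly all actives have a fitted effect of over 60% in size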; also: potency is read from the fitted curve at half-maximal effect
# Outline: (§1)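 Viability after 48 h compound treatment at 37C, 500-1,000 cells/well, read as ATP luminescence with CellTiter-Glo. Primary screens used 11-point (MIPE, 0.78 nM-46 µM) or 8-point (NPC, 0.59 nM-46 µM) final concentrations; follow-up screens used 11-point dilutions.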
# [2] = qHTS of pediatric cancer cell lines to identify multiple opportunities for drug repurposing: Confirmatory screen for RD cells (AID 1347124);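 also: cells exposed to compound for 48 h before viability readout; nearly all actives have a fitted effect of over 65% in size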; also: potency is read from the fitted curve at half-maximal effect
# From the text: Drug repurposing or repositioning has been offered as a strategy for drug development in oncology programs. This approach has special potential for childhood cancers and other rare or orphan diseases, where the expected return on new drug development has been a disincentive to pharmaceuticals.
# In this project we exploit the poly-pharmacology of drugs to discover new indications via phenotypic screening of a panel of 19 well-characterized cell lines derived from solid tumors seen in children and adolescents. The goal is to identify approved drugs with previously unrecognized anticancer properties that has the potential to reveal new mechanisms and biological processes involved in carcinogenesis or drug resistance. We employed a titration-based paradigm (quantitative high-throughput screening or qHTS), where all compounds were tested at multiple concentrations for their effect on cell viability. Concentration-response curves (CRCs) were derived directly from the primary screen, and both potency and efficacy values were used to identify compounds with robust bioactivity profiles. We screened the NIH Chemical Genomics Center (NCGC) Pharmaceutical Collection (NPC) and Mechanism Interrogation Plate (MIPE) small molecule collections of approved and investigational compounds against these cell lines; and measured metabolically active cells after 48 hours of compound treatment as a proxy for cell viability.
# Assay Submitter: Nathalia J. Martinez, National Center for Advancing Translational Sciences, National Institutes of Health, Rockville, MD, USA; email: natalia.martinez@nih.gov
# [1] Shen, M et al. Quantitative high-throughput phenotypic screening of pediatric cancer cell lines identifies multiple opportunities for drug repurposing. Oncotarget 2017 Dec 19;9(4):4758-4772. PMID 29435139.
# The cells were obtained from University of North Carolina (UNC), Pediatric Preclinical Testing Program (PPT), and Coriell Institute (CI).
# qHTS cell viability assay:
# Cells were assayed in growth media at a density of 500-1,000 cells/well. Five microliters of cells were dispensed into 1,536-well, white, solid-bottom, TC-treated plates (Greiner Bio One) using a multidrop dispenser and incubated at 37 degrees C, 5% CO2, under a humidified atmosphere for 5 hours. Twenty-three nanoliters of compounds and controls (neutral control DMSO or positive control bortezomib at final concentration of 2.3 µM) were subsequently transferred by Kalypsys pintool. […] After a 15 min incubation at room temperature, samples were analyzed for luminescence intensity using a ViewLux High-throughput CCD imager equipped with clear filters.
# [3] = qHTS of pediatric cancer cell lines to identify multiple opportunities for drug repurposing: Confirmatory screen for Rh18 cells (AID 1347125); also: nearly all actives have a fitted effect of over 55% in size; also: potency is read from the fitted curve at half-maximal effect
# Outline: as §1
# [4] = qHTS of pediatric cancer cell lines to identify multiple opportunities for drug repurposing: Confirmatory screen for SK-N-SH cells (AID 1347129);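 also: cells exposed to compound for 48 h before viability read; nearly all actives have a fitted effect of over 60% in size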
# Outline: as §1
# [5] = qHTS of pediatric cancer cell lines to identify multiple opportunities for drug repurposing: Confirmatory screen for Rh30 cells (AID 1347126); also: nearly all actives have a fitted effect of over 55% in size; also: potency is read from the fitted curve at half-maximal effect
# Outline: as §1
# [6] = qHTS of pediatric cancer cell lines to identify multiple opportunities for drug repurposing: Confirmatory screen for OHS-50 cells (AID 1347128);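 also: compound exposure lasted 48 h at 37 degrees C; nearly all actives have a fitted effect of over 55% in size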; also: potency is read from the fitted curve at half-maximal effect
# Outline: as §1
# [7] = test system: Zika virus NS2B-NS3 protease (linked construct); assay: Confirmatory screen NINDS AMC qHTS for Zika virus inhibitors (AID 1347152); conditions: Purified linked NS2B-NS3, AMC substrate fluorescence; also: potency is read from the fitted curve at half-maximal effect; nearly all actives have a fitted effect of over 70% in size
# Outline: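 Linked NS2B-NS3 1 nM, Tris pH 8.0/0.01% Tween 20; cpd 15 min RT dark; + Nle-KRR-AMC 10 µM (Km 18.3 µM); read 0 and 15 min, 340/450 nm; %inh vs controls, 4-param Hill.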
# [8] = test system: Zika virus NS2B-NS3 protease (unlinked complex); assay: Confirmatory screen GU AMC qHTS for Zika virus inhibitors (AID 1347153); also: nearly all actives have a fitted effect of over 70% in size;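 as to potency: enzyme at 25 nM with substrate at 10 µM below its Km of 18.3 µM; potency is read from the fitted curve at half-maximal effect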
# Outline: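 Unlinked NS2B-NS3 complex (25 nM) in 10 mM Tris-HCl pH 8.0, 0.01% Tween 20 preincubated 15 min with compound, then 10 microM Bz-Nle-KRR-AMC (Km 18.3 µM). Fluorescence change over 15 min, normalized, Hill-fitted.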
# Furin (Homo sapiens) = Furin (Homo sapiens) (UniProt P09958); assay: Furin counterscreen qHTS for Zika virus inhibitors (AID 1347149); also: nearly all actives have a fitted effect of over 70% in size; also: potency is read from the fitted curve at half-maximal effect
# Chain of Furin (Homo sapiens) (P09958 whole entry, looked up): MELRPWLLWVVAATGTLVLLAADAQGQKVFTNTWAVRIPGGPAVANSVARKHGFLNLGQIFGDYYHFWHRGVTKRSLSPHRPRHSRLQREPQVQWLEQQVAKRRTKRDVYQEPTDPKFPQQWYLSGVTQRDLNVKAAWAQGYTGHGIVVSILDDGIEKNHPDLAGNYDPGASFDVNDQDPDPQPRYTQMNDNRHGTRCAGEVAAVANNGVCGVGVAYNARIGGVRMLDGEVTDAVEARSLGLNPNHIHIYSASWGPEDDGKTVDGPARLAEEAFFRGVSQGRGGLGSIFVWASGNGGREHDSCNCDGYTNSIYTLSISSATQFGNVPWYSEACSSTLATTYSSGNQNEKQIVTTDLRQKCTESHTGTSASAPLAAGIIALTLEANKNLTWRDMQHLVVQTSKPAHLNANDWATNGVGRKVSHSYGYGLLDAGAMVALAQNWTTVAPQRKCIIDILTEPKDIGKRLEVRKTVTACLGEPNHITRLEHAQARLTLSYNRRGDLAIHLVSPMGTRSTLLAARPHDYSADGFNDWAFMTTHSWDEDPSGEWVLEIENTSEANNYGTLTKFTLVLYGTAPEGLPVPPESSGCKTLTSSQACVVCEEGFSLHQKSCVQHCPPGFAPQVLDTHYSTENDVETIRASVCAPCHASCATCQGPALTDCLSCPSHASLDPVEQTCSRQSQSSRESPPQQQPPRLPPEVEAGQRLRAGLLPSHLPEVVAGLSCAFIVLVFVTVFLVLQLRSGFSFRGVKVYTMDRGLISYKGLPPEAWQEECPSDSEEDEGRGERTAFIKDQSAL
# Outline: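 Fluorogenic cleavage of BOC-RVRR-AMC (2 microM final, Km ~15 µM) was monitored (ex 340, em 450 nm) at 37C after 15 min RT preincubation of 5 nM furin with compounds in HEPES pH 7.0 buffer with CaCl2 and Triton X-100. Percent inhibition was fitted to a 4-parameter Hill curve.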
# [9] = qHTS of pediatric cancer cell lines to identify multiple opportunities for drug repurposing: Confirmatory screen for Saos-2 cells (AID 1347127); conditions: Saos-2 osteosarcoma cell viability; also: potency is read from the fitted curve at half-maximal effect; nearly all actives have a fitted effect of over 60% in size
# Outline: as §1
compound,measurement,setting,value
O=C(Cn1ccnc1[N+](=O)[O-])NCc1ccccc1,Potency,[1],inactive
same,Potency,[2],inactive
same,Potency,[3],inactive
same,outcome,[4],inactive
COc1cc(C(=O)NCCCCCC(=O)O)cc(OC)c1OC,Potency,[1],inactive
same,Potency,[2],inactive
same,Potency,[3],inactive
same,Potency,[5],inactive
same,Potency,[6],inactive
same,outcome,[4],inactive
O=C(O)Cn1c(C(=O)Nc2nc(-c3ccccc3Cl)cs2)cc2ccccc21,Potency,[7],21.5 µM (active)
same,Potency,[8],24.1 µM (active)
O=C(O)[C@@H]1[C@H]2C[C@H]3c4[nH]c5ccccc5c4CCN3C[C@@H]2CC[C@@H]1O,Potency,Furin (Homo sapiens),21.5 µM (active)
same,Potency,[8],inactive
CN1C[C@@H]2C[C@H]1CN2c1cc2c(cc1F)c(=O)c(C(=O)O)cn2C1CC1,Potency,Furin (Homo sapiens),9.41 µM (active)
same,Potency,[7],16.7 µM (active)
same,Potency,[8],16.7 µM (active)
COc1ccccc1Oc1c(NS(=O)(=O)c2ccc(C(C)(C)C)cc2)nc(-c2ncccn2)nc1OCCO,Potency,Furin (Homo sapiens),inactive
CC(=O)OCC(=O)[C@@]1(O)CC[C@H]2[C@@H]3CCC4=CC(=O)C=C[C@]4(C)[C@@]3(F)[C@@H](O)C[C@@]21C,Potency,[1],11.7 µM (active)
same,Potency,[2],20.8 µM (active)
same,Potency,[3],18.5 µM (active)
same,Potency,[5],13.1 µM (active)
same,Potency,[9],11.7 µM (active)
same,Potency,[6],16.5 µM (active)
same,outcome,[4],inactive
CC(=O)[C@@]1(O)CC[C@H]2[C@@H]3C[C@H](C)C4=CC(=O)C=C[C@]4(C)[C@@]3(F)[C@@H](O)C[C@@]21C,Potency,[2],inactive
same,Potency,[3],inactive
same,Potency,[5],inactive
same,Potency,[6],inactive

# Source: PubChem BioAssay (NCATS)
